D2 ag-1: agonists of human D2 dopamine receptor. AID 485358. HEK293 T-REx D2 cells, calcium flux agonist mode. actives 0.53% (n = 340,000). P14416. activation, % at 2 µM;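 active = activation over 3 SD above normal in the single-dose calcium agonist read, cut at about 30% in these data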
Target sequence (P14416 whole entry, looked up): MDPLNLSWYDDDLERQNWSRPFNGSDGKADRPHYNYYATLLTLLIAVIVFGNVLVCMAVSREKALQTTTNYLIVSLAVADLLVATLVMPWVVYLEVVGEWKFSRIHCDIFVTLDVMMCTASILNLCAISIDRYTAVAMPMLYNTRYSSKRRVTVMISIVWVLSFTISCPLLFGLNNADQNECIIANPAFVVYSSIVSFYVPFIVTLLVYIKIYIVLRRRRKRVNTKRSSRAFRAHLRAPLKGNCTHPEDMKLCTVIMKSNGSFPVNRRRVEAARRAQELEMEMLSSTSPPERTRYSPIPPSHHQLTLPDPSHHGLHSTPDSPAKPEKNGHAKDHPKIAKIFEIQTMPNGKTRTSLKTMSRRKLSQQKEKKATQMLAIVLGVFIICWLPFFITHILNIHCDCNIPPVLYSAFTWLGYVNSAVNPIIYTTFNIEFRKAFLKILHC
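Agonism is scored from calcium flux in a force-coupled, inducible HEK293 cell line expressing D2, read kinetically for 180 s after compound addition against dopamine controls.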
D2 ag-2: agonists of human D2 dopamine receptor (beta-arrestin); P14416; DiscoveRx PathHunter D2 beta-arrestin, luminescence, 90 min; 100% = 57 uM dopamine signal; activation, % (no concentration beside the values); actives 0.084% (n = 360,000); AID 624465; in the data active = activation above about 40%; inconclusive = between about 15% and that limit
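Agonist mode: compounds alone added to overnight-plated D2 PathHunter cells for 90 min at 37 C, with 57 uM final dopamine (EC100) defining full response. Beta-arrestin recruitment detected by chemiluminescent reagent, read after 1 h at ambient temperature.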
D2 PAM-1: human D2 receptor positive allosteric modulation; P14416; DiscoveRx D2 beta-arrestin cells, luminescence, 90 min; 100% = 57 uM dopamine signal; potentiation, % (no concentration beside the values); actives 0.23% (n = 360,000); in the data active = potentiation above about 50%; inconclusive = mostly about 30% to 49%
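PathHunter D2 cells, attached overnight at 37 deg C, received compound in DMSO plus dopamine at EC20 (50 nM final) for 90 min at 37 deg C. Beta-arrestin recruitment was read as luminescence after 1 h with detection reagent at ambient temperature.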
D2 PAM-2: positive allosteric modulators of human D2 dopamine receptor; P14416; HEK293 T-REx D2, calcium flux, EC20 dopamine potentiation; potentiation, % at 10 µM; actives 0.34% (n = 340,000); AID 485347;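 active = potentiation over 3 SD above the plate norm, cut at about 30% in these data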
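Potentiation of an EC20 dopamine calcium response measured kinetically over 180 s, after a preceding 180 s compound-only read flagging agonists. Cells: inducible Hek293 Trex D2 line, 4000/well, cultured overnight at 30 C before dye loading.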
D2 antag: antagonists of human D2 dopamine receptor. P14416. HEK293 TREx D2 cells, calcium flux, dopamine EC80. inhibition, % at 10 µM. actives 2% (n = 340,000). AID 485344; in the data active = inhibition above about 30%; inactive = below that, where a call was filed
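Overnight-induced (tetracycline, 30 C) HEK293 T-REx cells carrying force-coupled D2 receive a no-wash calcium dye, then compound, then EC80 dopamine at 180 s; signals are read kinetically throughout.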
D3 arrestin ag: D3 receptor agonism confirmed, beta-arrestin readout; shares compounds with D2 ag-1; DiscoveRx D3 beta-arrestin cells, luminescence, 90 min; Potency, µM (series often up to 76.9 µM), hits mostly activators; actives 4% (n = 2,300); AID 720506; note: nearly all actives have a fitted effect of over 70% in size
D2 ag-3: counter-screen for D3 agonists: human D2 dopamine receptor agonism. shares compounds with D2 ag-1. DiscoveRx PathHunter D2 beta-arrestin, luminescence, 90 min; response scale: percent relative to full dopamine signal. Potency, µM (titrated, usually from 76.9 µM), hits mostly activators. actives 5.9% (n = 2,300). AID 720507; note: nearly all actives have a fitted effect of over 70% in size
A number is an active result; 0 = inactive; ? = inconclusive; - = not tested or not shown. This is a sample that favours compounds with a hit; in the whole collection about 2.4% have one here. Unless noted, calls come from the whole dose curve; as a rule, active = well fitted activation curve with a large enough effect; inconclusive = small, poorly fitted or top-dose-only effect; inactive = flat fitted curve, though single readings scatter.

SMILES	D2 ag-1	D2 ag-2	D2 PAM-1	D2 PAM-2	D2 antag	D3 arrestin ag	D2 ag-3
Cc1cccc(NC(=O)N2CCc3ccccc3C2)c1C	0	0	0	0	0	0	0
COc1ccc(NC(=O)c2ccccc2NC(=O)CSc2ccccc2)cc1	0	0	0	0	0	-	-
CC(=O)c1cccc(N(C(=O)c2ccco2)C(C(=O)NC2CCCC2)c2ccc(N3CCOCC3)cc2)c1 (configuration not stated)	0	0	0	0	0	-	-
COc1cc(CC(=O)O)ccc1OCc1ccccc1	0	0	0	0	0	-	-
CC(C)CCn1nnnc1CN1CCN(c2ccccc2)CC1	52.2	0	0	0	49.9	0	0
Cc1sc(NC(=O)c2ccco2)c(CN2CCN(c3ccccn3)CC2)c1C	67.6	0	0	0	123.7	0	0
C/C(N)=C(/C#N)C(=O)CSc1nnc(-c2ccc(OC(F)F)cc2)o1	0	0	0	0	0	-	-
COc1ccc(/C=C/C(=O)CC(O)(c2ccccc2)C(F)(F)F)cc1 (configuration not stated)	0	0	0	0	0	-	-
COc1ccc(CNC(=O)[C@]2(C)CCC[C@@]3(C)C4CC[C@@]5(C)C[C@]4(CCC32)CC5=O)cc1 (some centres not stated)	0	0	0	0	0	0	0
Cc1cccc(C)c1NC(=O)COC(=O)Cc1ccsc1	0	0	0	0	0	-	-
Cn1c(CC(=O)NCCO)c(Sc2ccccc2)c2ccccc21	50	0	0	0	0	0	0
CCCn1c(C2CCCN2c2nc(-c3ccc(C)cc3)cs2)nc2ccccc21 (configuration not stated)	0	0	0	0	0	-	-
O=C(c1cc(Cl)nc2ccccc12)N1CCc2ccccc2C1	0	0	0	0	0	-	-
C=CCn1c(-c2ccc(OC)cc2)csc1=Nc1c(C)n(C)n(-c2ccccc2)c1=O	66.7	?	0	0	53.6	0	?
CCOC(=O)C1=C(CSc2nc(CC)c(C)cc2C#N)OC(N)=C(C#N)C1c1ccc(OC)cc1 (configuration not stated)	0	0	0	0	0	0	0
COc1ccc(NC(=O)C2CCCN(CCCc3ccccc3)C2)cc1OCC(C)C (configuration not stated)	74.5	0	0	0	79.7	0	?
Cc1ccnc2c1ccc1cccnc12	0	0	0	0	0	-	-
COc1ccc(-c2nc(CN(Cc3cnn(C)c3)C(C)C)c(C)o2)c(OC)c1	0	0	0	0	0	-	-
Nc1[nH]n2c(=O)c3c(nc2c1N=Nc1ccc(Cl)cc1)CCCC3	0	0	0	0	0	-	-
COc1ccc(-c2cn(Cc3ccc4c(c3)C(=O)c3ccccc3C4=O)nn2)cc1	0	0	0	0	0	39.8µM	35.5µM
CCOC(=O)C1CCN(S(=O)(=O)c2ccc(-n3cnnn3)c(C)c2)CC1	0	0	0	0	0	-	-
C=CCC1c2cccc(C(=O)O)c2C(=O)N1c1cccc(OC)c1 (configuration not stated)	0	0	0	0	0	-	-
O=C(NC1CCCCC1)N1CCc2ccccc2C1	0	0	0	0	0	-	-
CCCCNCCCOc1cccc(Cl)c1Cl	49	0	0	0	87	0	0
CC(=O)N1c2ccc(S(=O)(=O)N3CCC(C(=O)Nc4cccc(C)c4)CC3)cc2CC1C (configuration not stated)	0	0	0	0	0	-	-
O=C(NCc1cccnc1)c1cnc2sccn2c1=O	0	0	0	0	0	-	-
Nc1nc(CN2CCN(c3ccccn3)CC2)nc(Nc2ccc(Cl)cc2)n1	90	41	56	0	74	0	18µM
CCCN(CC(=O)Nc1ccccc1C)C(=O)c1ccc(S(=O)(=O)N2CCCCC2)cc1	0	0	0	0	0	-	-
CC(=O)c1cc2c(O)c(O)ccc2o1	0	0	0	0	0	?	0
